# Laboratory results reported in the supplement of paper PMC10849652.
# About 7,900 targets were measured; listed, in parts, are those with a hit and a random draw of the rest. About 0.6% of all pairs of compound and target were hits. A number with no mark means an inactive call.
# Compound: CC(C)C[C@@H](C=O)NC(=O)[C@H](CC(C)C)NC(=O)[C@H](CC(C)C)NC(=O)OCc1ccccc1
# Assay: log2 fold change, soluble protein after heating vs DMSO (PISA); higher = thermal stabilisation; K562 cells, 10 uM, 30 min; active = over 0.2 and 3.5 SD of the protein, either way, in both replicates (recomputed)
# Outline: (§1)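 K562 cells at 2×10^6 cells/mL were treated for 30 min with 10 μM compound, and aliquots were heated for 3 min over 48°C-58°C before pooling. Extraction used PBS with 0.5% NP-40 at 4°C, and soluble protein was the supernatant after 21,000xg for 90 min, measured by TMTpro 16plex LC-MS/MS with channel sums equalised. Thermal stability values, relative to control samples and from duplicates, are log2 fold changes.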
# Chain of UniProt P14324 (P14324 whole entry, looked up): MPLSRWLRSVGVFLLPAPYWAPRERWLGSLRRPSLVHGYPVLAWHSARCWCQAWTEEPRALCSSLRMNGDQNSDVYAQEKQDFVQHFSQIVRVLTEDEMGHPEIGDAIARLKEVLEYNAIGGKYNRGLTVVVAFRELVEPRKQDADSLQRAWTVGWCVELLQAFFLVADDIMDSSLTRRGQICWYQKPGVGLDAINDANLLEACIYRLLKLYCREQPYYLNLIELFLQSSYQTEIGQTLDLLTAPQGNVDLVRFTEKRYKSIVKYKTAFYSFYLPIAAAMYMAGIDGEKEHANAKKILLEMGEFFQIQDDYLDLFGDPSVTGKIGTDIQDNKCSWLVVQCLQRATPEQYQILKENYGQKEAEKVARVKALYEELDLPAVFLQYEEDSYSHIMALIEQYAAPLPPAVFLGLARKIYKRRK
# Chain of UniProt Q96I24 (Q96I24 whole entry, looked up): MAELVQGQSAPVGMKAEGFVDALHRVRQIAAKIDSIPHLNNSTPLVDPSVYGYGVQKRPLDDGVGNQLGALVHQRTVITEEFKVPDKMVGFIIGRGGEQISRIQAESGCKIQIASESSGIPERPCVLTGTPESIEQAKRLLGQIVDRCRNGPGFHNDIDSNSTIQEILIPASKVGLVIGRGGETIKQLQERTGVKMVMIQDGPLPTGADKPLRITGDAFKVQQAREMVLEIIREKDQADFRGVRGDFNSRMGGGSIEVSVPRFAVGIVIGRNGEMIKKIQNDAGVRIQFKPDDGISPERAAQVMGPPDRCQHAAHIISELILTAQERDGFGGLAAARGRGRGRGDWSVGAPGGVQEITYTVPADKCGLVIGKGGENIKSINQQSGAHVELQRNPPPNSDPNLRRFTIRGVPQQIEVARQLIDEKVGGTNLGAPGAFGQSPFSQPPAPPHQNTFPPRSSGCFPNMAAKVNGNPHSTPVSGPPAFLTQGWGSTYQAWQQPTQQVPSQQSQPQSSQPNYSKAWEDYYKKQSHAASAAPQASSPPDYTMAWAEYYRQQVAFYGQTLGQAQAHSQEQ
# Chain of UniProt P22570 (P22570 whole entry, looked up): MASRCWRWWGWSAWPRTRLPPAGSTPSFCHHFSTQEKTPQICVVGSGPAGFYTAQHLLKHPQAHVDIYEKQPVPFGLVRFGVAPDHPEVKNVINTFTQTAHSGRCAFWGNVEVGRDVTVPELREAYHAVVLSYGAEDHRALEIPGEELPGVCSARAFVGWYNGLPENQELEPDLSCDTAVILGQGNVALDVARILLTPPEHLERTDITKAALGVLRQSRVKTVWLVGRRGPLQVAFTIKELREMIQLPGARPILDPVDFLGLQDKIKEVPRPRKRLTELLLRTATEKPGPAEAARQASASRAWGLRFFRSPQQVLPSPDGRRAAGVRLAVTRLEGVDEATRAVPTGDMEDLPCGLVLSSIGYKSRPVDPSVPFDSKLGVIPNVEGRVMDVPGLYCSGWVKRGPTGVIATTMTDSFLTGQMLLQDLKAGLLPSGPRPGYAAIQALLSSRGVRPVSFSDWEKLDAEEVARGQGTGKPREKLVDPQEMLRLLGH
# Chain of UniProt Q53GQ0 (Q53GQ0 whole entry, looked up): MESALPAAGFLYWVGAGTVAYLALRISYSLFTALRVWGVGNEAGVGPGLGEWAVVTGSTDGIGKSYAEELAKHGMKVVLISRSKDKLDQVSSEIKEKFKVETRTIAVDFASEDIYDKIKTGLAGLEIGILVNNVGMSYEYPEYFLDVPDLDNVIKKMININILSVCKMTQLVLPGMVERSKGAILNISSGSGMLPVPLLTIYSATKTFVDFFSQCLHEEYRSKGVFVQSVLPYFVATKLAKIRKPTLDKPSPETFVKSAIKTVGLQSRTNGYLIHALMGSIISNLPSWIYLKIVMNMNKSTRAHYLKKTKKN
# Chain of UniProt Q8TEQ6 (Q8TEQ6 whole entry, looked up): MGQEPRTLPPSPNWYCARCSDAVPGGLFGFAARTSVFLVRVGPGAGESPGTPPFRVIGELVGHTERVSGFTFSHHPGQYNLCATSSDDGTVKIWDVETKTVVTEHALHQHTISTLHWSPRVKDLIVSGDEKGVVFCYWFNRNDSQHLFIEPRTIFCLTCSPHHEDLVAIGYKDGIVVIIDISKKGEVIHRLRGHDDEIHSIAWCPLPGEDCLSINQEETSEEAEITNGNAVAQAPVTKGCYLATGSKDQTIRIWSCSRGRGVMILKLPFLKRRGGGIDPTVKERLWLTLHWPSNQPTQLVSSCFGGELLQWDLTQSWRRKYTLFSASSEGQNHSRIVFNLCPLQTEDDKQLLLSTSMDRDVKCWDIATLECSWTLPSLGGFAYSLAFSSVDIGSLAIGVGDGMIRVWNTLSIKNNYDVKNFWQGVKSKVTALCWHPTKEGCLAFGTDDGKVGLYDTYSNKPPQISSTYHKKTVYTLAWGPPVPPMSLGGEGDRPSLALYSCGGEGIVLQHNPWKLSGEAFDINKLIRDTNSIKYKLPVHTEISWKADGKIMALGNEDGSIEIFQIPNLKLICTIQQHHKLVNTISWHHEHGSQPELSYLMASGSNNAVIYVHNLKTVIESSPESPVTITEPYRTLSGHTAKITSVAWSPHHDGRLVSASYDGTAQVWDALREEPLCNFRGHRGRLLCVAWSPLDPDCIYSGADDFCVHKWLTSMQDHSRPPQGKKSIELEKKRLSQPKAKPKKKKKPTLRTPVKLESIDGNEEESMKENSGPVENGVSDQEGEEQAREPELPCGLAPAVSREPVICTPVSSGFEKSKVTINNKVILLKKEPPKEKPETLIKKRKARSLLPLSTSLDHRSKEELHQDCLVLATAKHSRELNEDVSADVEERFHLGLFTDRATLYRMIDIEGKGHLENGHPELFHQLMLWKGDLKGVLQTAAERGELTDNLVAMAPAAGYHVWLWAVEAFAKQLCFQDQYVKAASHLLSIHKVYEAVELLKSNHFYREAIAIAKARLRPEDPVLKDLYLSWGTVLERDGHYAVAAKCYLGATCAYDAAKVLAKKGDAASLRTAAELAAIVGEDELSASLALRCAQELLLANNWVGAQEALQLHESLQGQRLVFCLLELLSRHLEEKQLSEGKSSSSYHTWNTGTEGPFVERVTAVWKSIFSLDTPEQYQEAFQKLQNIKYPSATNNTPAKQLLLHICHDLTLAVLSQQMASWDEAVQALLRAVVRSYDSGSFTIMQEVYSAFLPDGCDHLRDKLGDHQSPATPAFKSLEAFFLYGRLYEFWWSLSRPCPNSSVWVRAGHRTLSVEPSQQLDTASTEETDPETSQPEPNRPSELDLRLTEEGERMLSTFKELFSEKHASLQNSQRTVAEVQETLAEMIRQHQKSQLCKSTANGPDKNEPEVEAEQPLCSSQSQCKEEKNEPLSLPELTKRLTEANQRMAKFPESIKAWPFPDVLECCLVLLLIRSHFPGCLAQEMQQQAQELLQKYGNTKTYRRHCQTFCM
# Chain of UniProt Q02790 (Q02790 whole entry, looked up): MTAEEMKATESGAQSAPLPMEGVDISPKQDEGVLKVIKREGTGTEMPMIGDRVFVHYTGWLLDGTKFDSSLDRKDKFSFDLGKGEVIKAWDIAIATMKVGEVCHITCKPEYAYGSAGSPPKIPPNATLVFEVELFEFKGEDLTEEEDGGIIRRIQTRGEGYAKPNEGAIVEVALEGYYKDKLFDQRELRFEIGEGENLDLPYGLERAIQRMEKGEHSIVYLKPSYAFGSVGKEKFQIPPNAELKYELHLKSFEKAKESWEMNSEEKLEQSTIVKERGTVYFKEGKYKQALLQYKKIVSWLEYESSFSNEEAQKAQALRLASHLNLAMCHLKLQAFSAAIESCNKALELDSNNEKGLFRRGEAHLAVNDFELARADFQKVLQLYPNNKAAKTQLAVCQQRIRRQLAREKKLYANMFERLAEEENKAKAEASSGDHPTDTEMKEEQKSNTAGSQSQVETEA
# Chain of UniProt P55084 (P55084 whole entry, looked up): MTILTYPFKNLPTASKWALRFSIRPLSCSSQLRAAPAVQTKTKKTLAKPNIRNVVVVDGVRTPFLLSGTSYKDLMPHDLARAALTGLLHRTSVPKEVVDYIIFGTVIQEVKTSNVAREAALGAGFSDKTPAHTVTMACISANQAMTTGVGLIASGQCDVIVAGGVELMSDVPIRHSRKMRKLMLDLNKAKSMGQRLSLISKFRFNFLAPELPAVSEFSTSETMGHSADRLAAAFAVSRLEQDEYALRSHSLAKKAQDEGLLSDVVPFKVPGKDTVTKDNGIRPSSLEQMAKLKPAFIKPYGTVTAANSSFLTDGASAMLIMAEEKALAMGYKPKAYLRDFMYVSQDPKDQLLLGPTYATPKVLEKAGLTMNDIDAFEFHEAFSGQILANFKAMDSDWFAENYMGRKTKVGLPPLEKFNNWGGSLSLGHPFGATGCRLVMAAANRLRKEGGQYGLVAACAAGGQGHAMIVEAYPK
# Chain of UniProt Q8WXD5 (Q8WXD5 whole entry, looked up): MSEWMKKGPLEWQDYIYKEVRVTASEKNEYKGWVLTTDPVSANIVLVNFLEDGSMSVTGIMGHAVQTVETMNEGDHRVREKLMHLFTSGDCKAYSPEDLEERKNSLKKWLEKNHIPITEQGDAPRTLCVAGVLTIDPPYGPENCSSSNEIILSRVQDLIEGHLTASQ
# Chain of UniProt P69905 (P69905 whole entry, looked up): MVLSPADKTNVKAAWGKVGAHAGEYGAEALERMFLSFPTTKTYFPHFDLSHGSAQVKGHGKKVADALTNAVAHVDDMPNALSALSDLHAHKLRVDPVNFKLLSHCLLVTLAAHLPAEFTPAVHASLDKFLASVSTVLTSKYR
# Chain of UniProt P52657 (P52657 whole entry, looked up): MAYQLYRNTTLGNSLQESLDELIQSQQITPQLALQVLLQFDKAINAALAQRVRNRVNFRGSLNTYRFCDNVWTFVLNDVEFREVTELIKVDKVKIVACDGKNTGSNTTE
# Chain of UniProt P30519 (P30519 whole entry, looked up): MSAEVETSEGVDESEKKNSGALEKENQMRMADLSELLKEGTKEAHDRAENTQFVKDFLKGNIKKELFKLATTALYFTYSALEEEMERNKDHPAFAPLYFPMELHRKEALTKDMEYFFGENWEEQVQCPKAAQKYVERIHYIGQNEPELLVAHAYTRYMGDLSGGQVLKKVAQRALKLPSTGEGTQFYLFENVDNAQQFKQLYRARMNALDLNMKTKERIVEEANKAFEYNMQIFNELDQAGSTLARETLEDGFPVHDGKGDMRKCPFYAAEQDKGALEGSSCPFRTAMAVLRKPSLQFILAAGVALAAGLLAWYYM
row,Target,log2 fold change
1,HADHB (UniProt P55084),-0.106
2,GDPD1 (UniProt Q8N9F7),0.03
3,HBZ (UniProt P02008),-0.019
4,FNTA (UniProt P49354),-0.031
5,FUBP3 (UniProt Q96I24),0.036
6,FAM91A1 (UniProt Q658Y4),0
7,GTF3C4 (UniProt Q9UKN8),0.035
8,HSPA8 (UniProt E9PK54),0.074
9,GNPAT (UniProt O15228),-0.014
10,GTF2A2 (UniProt P52657),-0.019
11,HBA1 (UniProt P69905),-0.056
12,GDI1 (UniProt P31150),-0.012
13,HMOX2 (UniProt P30519),0.028
14,HMGN2 (UniProt P05204),0.093
15,GYG1 (UniProt P46976),0.064
16,FKBP3 (UniProt Q00688),-0.014
17,HEATR5B (UniProt Q9P2D3),0.023
18,FKBP4 (UniProt Q02790),0.002

row,Target,log2 fold change
1,H2AFX (UniProt P16104),0.308
2,GUSB (UniProt P08236),-0.005
3,HDAC6 (UniProt Q9UBN7),-0.025
4,FBXO42 (UniProt Q6P3S6),0.011
5,HP1BP3 (UniProt Q5SSJ5),0.063
6,GEMIN5 (UniProt Q8TEQ6),0.033
7,HSD17B12 (UniProt Q53GQ0),-0.062
8,HNRNPF (UniProt P52597),0.069
9,GALNT2 (UniProt Q10471),-0.02
10,IFT80 isoform 3 (UniProt Q9P2H3),0.072
11,GEMIN6 (UniProt Q8WXD5),-0.226
12,FDPS (UniProt P14324),-0.028
13,GNAS (UniProt Q5JWF2),-0.009
14,GOPC (UniProt Q9HD26),0.083
15,FDXR isoform 7 (UniProt P22570),0.015
16,HECTD1 (UniProt Q9ULT8),0.141
17,GLUL (UniProt P15104),-0.013

# Compound: CC(C)N(C[C@H]1O[C@@H](n2cnc3c(N)ncnc32)[C@H](O)[C@@H]1O)[C@H]1C[C@@H](CCc2nc3cc(C(C)(C)C)ccc3[nH]2)C1 [pinometostat]
# Assay: as above
# Outline: as §1
row,Target,log2 fold change
1,HADHB (UniProt P55084),-0.05
2,GDPD1 (UniProt Q8N9F7),-0.027
3,HBZ (UniProt P02008),-0.017
4,FNTA (UniProt P49354),-0.018
5,FUBP3 (UniProt Q96I24),-0.017
6,FAM91A1 (UniProt Q658Y4),0.134
7,GTF3C4 (UniProt Q9UKN8),0
8,HSPA8 (UniProt E9PK54),0.001
9,GNPAT (UniProt O15228),-0.018
10,GTF2A2 (UniProt P52657),-0.064
11,HBA1 (UniProt P69905),0.025
12,GDI1 (UniProt P31150),-0.008
13,HMOX2 (UniProt P30519),0
14,HMGN2 (UniProt P05204),-0.074
15,GYG1 (UniProt P46976),0.125
16,FKBP3 (UniProt Q00688),-0.057
17,HEATR5B (UniProt Q9P2D3),0.008
18,FKBP4 (UniProt Q02790),-0.032

row,Target,log2 fold change
1,H2AFX (UniProt P16104),0.368
2,GUSB (UniProt P08236),-0.032
3,HDAC6 (UniProt Q9UBN7),0.009
4,FBXO42 (UniProt Q6P3S6),-0.051
5,HP1BP3 (UniProt Q5SSJ5),0.092
6,GEMIN5 (UniProt Q8TEQ6),0.043
7,HSD17B12 (UniProt Q53GQ0),-0.064
8,HNRNPF (UniProt P52597),0.018
9,GALNT2 (UniProt Q10471),-0.02
10,IFT80 isoform 3 (UniProt Q9P2H3),0.049
11,GEMIN6 (UniProt Q8WXD5),0.046
12,FDPS (UniProt P14324),0.048
13,GNAS (UniProt Q5JWF2),0
14,GOPC (UniProt Q9HD26),0.174
15,FDXR isoform 7 (UniProt P22570),-0.024
16,HECTD1 (UniProt Q9ULT8),0.079
17,GLUL (UniProt P15104),-0.021

# Compound: CC1=C(C(CC(=O)N1)C2=CC=C(C=C2)C(F)(F)F)C(=O)NC3=C(C=C4C(=C3)C=NN4)F
# Assay: as above
# Outline: as §1
row,Target,log2 fold change
1,HADHB (UniProt P55084),-0.147
2,GDPD1 (UniProt Q8N9F7),-0.005
3,HBZ (UniProt P02008),0.004
4,FNTA (UniProt P49354),-0.023
5,FUBP3 (UniProt Q96I24),-0.022
6,FAM91A1 (UniProt Q658Y4),0.018
7,GTF3C4 (UniProt Q9UKN8),-0.047
8,HSPA8 (UniProt E9PK54),0.017
9,GNPAT (UniProt O15228),0.004
10,GTF2A2 (UniProt P52657),0.016
11,HBA1 (UniProt P69905),-0.019
12,GDI1 (UniProt P31150),-0.022
13,HMOX2 (UniProt P30519),-0.016
14,HMGN2 (UniProt P05204),0.108
15,GYG1 (UniProt P46976),0.03
16,FKBP3 (UniProt Q00688),-0.033
17,HEATR5B (UniProt Q9P2D3),0.022
18,FKBP4 (UniProt Q02790),-0.019

row,Target,log2 fold change
1,H2AFX (UniProt P16104),-0.019
2,GUSB (UniProt P08236),0.174
3,HDAC6 (UniProt Q9UBN7),-0.046
4,FBXO42 (UniProt Q6P3S6),-0.038
5,HP1BP3 (UniProt Q5SSJ5),-0.139
6,GEMIN5 (UniProt Q8TEQ6),0.004
7,HSD17B12 (UniProt Q53GQ0),0.015
8,HNRNPF (UniProt P52597),0.05
9,GALNT2 (UniProt Q10471),-0.028
10,IFT80 isoform 3 (UniProt Q9P2H3),-0.085
11,GEMIN6 (UniProt Q8WXD5),-0.004
12,FDPS (UniProt P14324),0.007
13,GNAS (UniProt Q5JWF2),-0.059
14,GOPC (UniProt Q9HD26),-0.118
15,FDXR isoform 7 (UniProt P22570),-0.033
16,HECTD1 (UniProt Q9ULT8),0.026
17,GLUL (UniProt P15104),0.105
